Test [1] in a line: Nuclear factor erythroid 2-related factor 2/antioxidant responsive element (Nrf2/ARE) small molecule agonists: qHTS cell viability counter screen in human keratinocytes (AID 1919968; active means well fitted curve in the direction sought with a large enough effect in the repeat runs; an effect the other way counts as inactive or inconclusive; further: nearly all actives have a fitted effect of over 55% in size). The gist of the method: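 KeratinoSens HaCaT cells, 1,500/well, preincubated 5 h, then exposed to compounds in DMSO for 23 h at 37 C/5% CO2. Viability read as CellTiter-Fluor fluorescence after 1 h, in the same wells as the ARE-luciferase read.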

The nature of test [2]: Nuclear factor erythroid 2-related factor 2/antioxidant responsive element (Nrf2/ARE) small molecule agonists: luciferase reporter gene qHTS assay in human keratinocytes (AID 1919969). Further: nearly all actives have a fitted effect of over 35% in size. Further: potency means the concentration at half of the fitted maximal effect. In general terms: A reporter such as luciferase makes a cellular process visible.
Test [3] addresses Gonadotropin-releasing hormone receptor (Homo sapiens) (UniProt P30968). Put plainly: Human gonadotropin-releasing hormone receptor (GnRHR) small molecule agonists, calcium flux assay in GnRHR-HEK293 cells (AID 1920063). Further: nearly all actives have a fitted effect of over 35% in size. The method in brief: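 HEK293 cells stably expressing human GnRHR were dye-loaded for 1 h at 37 C. Compound was added in agonist mode and fluorescence (Ex/Em 480/540) recorded kinetically for 3 min. Fifteen concentrations, triplicates.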

Test [4] deals with KiSS-1 receptor (Homo sapiens) (UniProt Q969F8). Put plainly: Human kisspeptin (KISS1R) small molecule agonists, calcium flux assay in KISS1R-HEK293 cells (AID 1920064; active means well fitted curve in the direction sought with a large enough effect in the repeat runs; an effect the other way counts as inactive or inconclusive). The method in brief: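 HEK293 cells stably expressing human KISS1R were loaded with calcium dye for 1 h at 37 C, then given compound; fluorescence (Ex/Em 480/540) was read kinetically for 3 min. Fifteen concentrations, triplicate.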

Test [5] is described as follows: G protein-coupled receptor (GPCR) small molecule agonists, calcium flux assay: HEK293 wild type cell line counter screen (AID 1920065). The gist of the method:
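Wild-type HEK293 cells plated 18 h, loaded with calcium dye 1 h at 37 C, then compounds added in agonist mode (ATP as positive control). Kinetic fluorescence Ex/Em 480/540 recorded 3 min at 1 sec intervals; 15 concentrations, triplicate.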

Test [6] is described as follows: p53 small molecule agonists, cell-based qHTS assay with human liver microsomes (AID 1963577).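 Further: p53 response element beta-lactamase reporter cells with liver microsomes plus NADPH.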 The gist of the method:
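16 h, 37 C exposure of p53RE-bla cells to compounds with human liver microsomes and NADPH (0.5 mg/mL final each); detection via LiveBLAzer mixture, 2 h dark at room temperature.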

Test [7] in a line: p53 small molecule agonists, cell-based qHTS assay with rat liver microsomes (AID 1963578). The method in brief:
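With rat liver microsomes and NADPH present (0.5 mg/mL final each), p53RE-bla cells are treated with compound for 16 h at 37 C. LiveBLAzer detection mixture is then applied for 2 h at room temperature in the dark.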
In general terms: In qHTS, concentration-response curves come from the screen itself.

Test [8] is described as follows: p53 small molecule agonists, cell-based qHTS assay with human liver microsomes: qHTS cell viability counter screen (AID 1963579). Further: nearly all actives have a fitted effect of over 45% in size. The gist of the method: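 In this multiplexed counter screen, the reporter plates were subsequently treated with CellTiter-Glo so that cell viability, reflected by luminescence, could be recorded for p53RE-bla cells dosed 16 h with compounds under microsomal activation (HLM and NADPH).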

Test [9] is described as follows: p53 small molecule agonists, cell-based qHTS assay with rat liver microsomes: qHTS cell viability counter screen (AID 1963580). Further: nearly all actives have a fitted effect of over 45% in size. The method in brief: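 Intracellular ATP, by CellTiter-Glo luminescence, defines viability. HCT-116 p53RE-bla cells, 4,000 per well, were compound-treated in the presence of rat liver microsomes and NADPH for 16 h at 37 C.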
The nature of test [10]: p53 small molecule agonists, cell-based qHTS assay: qHTS cell viability counter screen (AID 1963581). Further: nearly all actives have a fitted effect of over 45% in size. The gist of the method:
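p53RE-bla HCT-116 cells, compounds added 5 h after plating and incubated 16 h at 37 C. Cytotoxicity measured in the same wells as intracellular ATP by CellTiter-Glo luminescence after 30 min at room temperature.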

Test [11] can be described thus: p53 small molecule agonists, cell-based qHTS assay (AID 1963582; active means well fitted activation curve with a large enough effect in the signal ratio in the repeat runs, not every such curve was filed as active; the % refers to the signal ratio). The method in brief: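 p53RE-bla reporter cells, compounds added in DMSO after 5 h plating, incubated 16 h at 37 C. Beta-lactamase read via 2 h room-temperature LiveBLAzer B/G FRET substrate, fluorescence intensity.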
For test [12], the target named is 5-hydroxytryptamine receptor 2A (Homo sapiens) (UniProt P28223). Put plainly: 5-hydroxytryptamine receptor 2A (HTR2A) small molecule antagonists, cell-based qHTS assay (AID 1963586). Further: nearly all actives have a fitted effect of over 45% in size. The method in brief: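 Antagonist-mode intracellular calcium assay: DOI (4 nM) added after 5 min compound pre-incubation at room temperature to dye-loaded HTR2A-CHO cells. Fluorescence followed for 3 min, sampled every second.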

Test [13] has the same target. Put plainly: 5-hydroxytryptamine receptor 2A (HTR2A) small molecule agonists, cell-based qHTS assay (AID 1963587). Further: nearly all actives have a fitted effect of over 30% in size. The gist of the method:
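Kinetic calcium-flux fluorescence (2 min, 1 sec intervals) after compound addition in agonist mode. HTR2A-CHO cells were cultured 18 h, then dye-loaded 1 h at 37 C.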

Test [14] concerns the target Muscarinic acetylcholine receptor M1 (Homo sapiens) (UniProt P11229). Put plainly: Cholinergic receptor muscarinic 1 (CHRM1) small molecule antagonists, cell-based qHTS assay (AID 1963588). Further: nearly all actives have a fitted effect of over 40% in size. The gist of the method:
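CHRM1-CHO calcium-flux assay, antagonist mode. Cells were seeded 18 h, dye-loaded 1 h at 37 C and given compound for 5 min at RT, then acetylcholine was added at 50nM. FDSS fluorescence was read 3 min; 15 concentrations, three runs.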

The target is the same in test [15]. Put plainly: Cholinergic receptor muscarinic 1 (CHRM1) small molecule agonists, cell-based qHTS assay (AID 1963589). Further: nearly all actives have a fitted effect of over 35% in size. The gist of the method:
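CHO cells stably expressing human CHRM1 were loaded with calcium dye for 1 h at 37 C, then compound was added in agonist mode. Intracellular calcium fluorescence was followed kinetically at 1 s intervals. Fifteen concentrations were tested in three independent runs.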

The target in test [16] is Beta-2 adrenergic receptor (Homo sapiens) (UniProt P07550). Put plainly: Adrenergic beta2 receptor (ADRB2) small molecule antagonists, cell-based qHTS assay (AID 1963592). Further: series mostly up to about 92 µM; nearly all actives have a fitted effect of over 50% in size. The method in brief: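 Cells (CHO, stable ADRB2 overexpression) incubated 18-20hr at 37C; compounds added from DMSO; agonist mix (1nM isoproterenol, 100uM IBMX, 25uM Ro-20-1724) added; 0.5hr RT; d2-cAMP and anti-cAMP-cryptate added; 1hr RT; 665/615 nm read.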

In test [17] the target is D(2) dopamine receptor (Homo sapiens) (UniProt P14416). Put plainly: Dopamine D2 receptor (DRD2) small molecule agonists, cell-based qHTS assay (AID 1963594). Further: nearly all actives have a fitted effect of over 35% in size. The method in brief: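 cAMP accumulation in DRD2-HEK293 cells measured by HTRF after 1 h detection; compounds added 10 min before NKH477 (200nM […]) forskolin-analogue stimulation, 30 min at room temperature, with Ro20-1724 present at 0.1 mM final.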

A short description of test [18]: cAMP Responsive Elements (CRE) small molecule antagonists, cell-based qHTS assay (AID 1963591; active means well fitted inhibition curve with a large enough effect in the signal ratio in the repeat runs, not every such curve was filed as active; the % refers to the signal ratio). The gist of the method:
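CRE-bla HEK293T cells plated 18 h, then given compound plus NKH477 at 0.25 uM final for 3 h at 37C. Beta-lactamase reporter read with LiveBLAzer B/G FRET substrate after 2 h at room temperature.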

In test [19] the target is D(2) dopamine receptor (Homo sapiens) (UniProt P14416). Put plainly: Dopamine D2 receptor (DRD2) small molecule antagonists, cell-based qHTS assay (AID 1963595; active means well fitted inhibition curve with a large enough effect in the signal ratio in the repeat runs, with a control signal flat; the % refers to the signal ratio). The gist of the method:
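Antagonism was scored as restored cAMP in HEK293-DRD2 cells. These cells were stimulated with 200 nM NKH477 and 12 nM quinpirole for 30 min at room temperature, in the presence of 0.1 mM Ro20-1724.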

Inconclusive results are not listed. The source made the active and inactive calls. Unless noted, the call rests on the fitted dose curve.

Chain of Beta-2 adrenergic receptor (Homo sapiens) (P07550 whole entry, looked up): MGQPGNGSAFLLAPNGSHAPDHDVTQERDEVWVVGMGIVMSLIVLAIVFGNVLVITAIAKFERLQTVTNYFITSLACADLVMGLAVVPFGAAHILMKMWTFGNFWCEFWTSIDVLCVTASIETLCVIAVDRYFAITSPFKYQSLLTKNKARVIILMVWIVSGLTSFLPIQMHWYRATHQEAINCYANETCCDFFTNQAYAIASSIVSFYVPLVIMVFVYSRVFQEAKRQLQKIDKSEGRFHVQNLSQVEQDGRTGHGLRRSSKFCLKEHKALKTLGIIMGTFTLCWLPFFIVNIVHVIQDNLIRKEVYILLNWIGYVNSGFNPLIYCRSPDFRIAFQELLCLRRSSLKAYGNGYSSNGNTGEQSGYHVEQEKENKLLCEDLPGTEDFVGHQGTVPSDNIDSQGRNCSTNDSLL
Chain of Gonadotropin-releasing hormone receptor (Homo sapiens) (P30968 whole entry, looked up): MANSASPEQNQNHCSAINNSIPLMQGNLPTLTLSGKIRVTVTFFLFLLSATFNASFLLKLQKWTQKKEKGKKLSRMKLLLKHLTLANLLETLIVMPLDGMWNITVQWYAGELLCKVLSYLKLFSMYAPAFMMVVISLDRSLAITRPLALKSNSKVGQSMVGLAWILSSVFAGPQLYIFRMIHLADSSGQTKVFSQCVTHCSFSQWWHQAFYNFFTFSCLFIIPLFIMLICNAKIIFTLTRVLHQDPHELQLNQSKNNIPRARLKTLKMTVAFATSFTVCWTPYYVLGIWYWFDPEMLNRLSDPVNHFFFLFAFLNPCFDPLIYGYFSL
Chain of KiSS-1 receptor (Homo sapiens) (Q969F8 whole entry, looked up): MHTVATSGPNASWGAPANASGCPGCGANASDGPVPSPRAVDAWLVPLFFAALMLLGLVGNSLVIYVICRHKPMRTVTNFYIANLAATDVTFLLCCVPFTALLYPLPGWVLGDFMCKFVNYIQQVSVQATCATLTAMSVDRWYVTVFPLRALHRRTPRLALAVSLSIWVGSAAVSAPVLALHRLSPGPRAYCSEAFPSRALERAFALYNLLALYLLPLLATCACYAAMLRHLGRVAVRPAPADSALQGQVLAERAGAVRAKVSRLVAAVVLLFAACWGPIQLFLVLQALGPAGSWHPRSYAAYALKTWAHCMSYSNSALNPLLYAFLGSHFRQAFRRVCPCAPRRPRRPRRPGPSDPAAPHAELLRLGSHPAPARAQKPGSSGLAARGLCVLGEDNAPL
Chain of 5-hydroxytryptamine receptor 2A (Homo sapiens) (P28223 whole entry, looked up): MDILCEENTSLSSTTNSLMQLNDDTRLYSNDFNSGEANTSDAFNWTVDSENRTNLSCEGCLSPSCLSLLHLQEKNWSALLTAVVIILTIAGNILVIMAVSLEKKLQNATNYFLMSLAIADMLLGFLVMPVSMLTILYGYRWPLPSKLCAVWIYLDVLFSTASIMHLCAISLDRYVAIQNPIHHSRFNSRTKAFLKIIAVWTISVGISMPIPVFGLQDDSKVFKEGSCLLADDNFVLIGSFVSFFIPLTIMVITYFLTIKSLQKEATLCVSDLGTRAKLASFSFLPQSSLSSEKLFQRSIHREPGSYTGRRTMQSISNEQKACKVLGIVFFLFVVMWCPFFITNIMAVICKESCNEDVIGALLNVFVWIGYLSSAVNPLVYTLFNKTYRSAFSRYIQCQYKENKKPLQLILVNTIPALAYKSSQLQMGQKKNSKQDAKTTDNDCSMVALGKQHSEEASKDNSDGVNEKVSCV
Chain of D(2) dopamine receptor (Homo sapiens) (P14416 whole entry, looked up): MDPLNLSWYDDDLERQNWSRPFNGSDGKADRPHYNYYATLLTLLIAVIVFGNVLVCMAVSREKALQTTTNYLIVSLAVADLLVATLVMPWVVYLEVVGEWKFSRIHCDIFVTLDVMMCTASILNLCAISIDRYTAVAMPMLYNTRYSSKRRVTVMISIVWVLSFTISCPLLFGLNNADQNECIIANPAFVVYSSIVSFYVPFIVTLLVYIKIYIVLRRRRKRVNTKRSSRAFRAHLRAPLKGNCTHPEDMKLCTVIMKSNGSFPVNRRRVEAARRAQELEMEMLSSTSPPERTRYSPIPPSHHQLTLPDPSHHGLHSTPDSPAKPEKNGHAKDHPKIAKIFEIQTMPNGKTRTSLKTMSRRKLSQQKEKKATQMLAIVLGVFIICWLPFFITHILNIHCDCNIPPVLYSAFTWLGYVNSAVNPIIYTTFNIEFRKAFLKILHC
Chain of Muscarinic acetylcholine receptor M1 (Homo sapiens) (P11229 whole entry, looked up): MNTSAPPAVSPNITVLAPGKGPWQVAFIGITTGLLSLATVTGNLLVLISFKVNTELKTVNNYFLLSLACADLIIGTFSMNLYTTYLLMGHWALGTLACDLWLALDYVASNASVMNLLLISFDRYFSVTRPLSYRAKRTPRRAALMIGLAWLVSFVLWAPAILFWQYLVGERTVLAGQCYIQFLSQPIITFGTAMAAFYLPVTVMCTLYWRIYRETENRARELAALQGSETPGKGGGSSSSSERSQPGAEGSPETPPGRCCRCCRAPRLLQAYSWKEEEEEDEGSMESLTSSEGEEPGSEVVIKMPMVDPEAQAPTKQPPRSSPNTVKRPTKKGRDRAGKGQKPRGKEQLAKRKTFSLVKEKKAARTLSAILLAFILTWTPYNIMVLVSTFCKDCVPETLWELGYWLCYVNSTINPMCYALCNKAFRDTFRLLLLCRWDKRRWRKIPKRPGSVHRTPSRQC

With `CCCCCCCC(=O)Oc1c(Br)cc(C#N)cc1Br`, the Potency entry in [1], in test [2], in test [3], in test [6], in test [7] and in test [8] was “inactive” each time. The Potency result in test [9], in test [10], in test [11], in test [12], in test [13] and in test [14] was “inactive” throughout. The Potency entry in test [15], in [16] and in [17] was “inactive” each time. For the same molecule, the result in [4] and in test [5] was inactive.
As to `CCC(O)C(C)(C)C` (stereo unspecified), the Potency entry in test [1], in test [2], in test [3], in test [6], in [7] and in [8] was “inactive” each time. Also, the Potency entry in test [9], in test [10], in test [11], in [12], in test [13] and in test [14] was “inactive” throughout. Further, the Potency entry in test [15], in test [18], in test [16], in test [17] and in test [19] was “inactive” each time. Also, the outcome in test [4] and in [5] was inactive.
As for `COc1cccc(O)c1O`, the Potency entry in [1], in test [3], in test [6], in test [7], in test [8] and in test [9] was “inactive” each time. For the same molecule, the Potency entry in test [10], in [11], in [12], in [13], in test [14] and in test [15] was “inactive” throughout. Further, the Potency entry in test [16] is “inactive”. For the same molecule, the Potency in [2] is 28.4 µM (active). Besides, the outcome in test [4] and in test [5] was inactive.
`CCOC(=O)C(=O)CCc1ccccc1`: the Potency entry in test [1], in test [2], in [3], in test [6], in [7] and in test [8] was “inactive” in each case. Moreover, the Potency result in test [9], in [10], in test [11], in test [12], in test [13] and in [14] was “inactive” each time. Moreover, the Potency result in test [15], in test [18], in test [16], in [17] and in [19] was “inactive” throughout. Besides, the result in test [4] and in [5] was inactive.
For the molecule `Cc1cc(C)c(NC(=O)CN(CC(=O)O)CC(=O)O)c(C)c1Br`, the Potency entry in [1], in test [2], in [3], in test [6], in [7] and in test [8] was “inactive” throughout. The Potency entry in [9], in test [10], in test [11], in test [12], in test [13] and in test [14] was “inactive” throughout. Besides, the Potency result in test [15], in test [18], in test [16] and in test [19] was “inactive” each time. Moreover, the result in test [4] and in test [5] was inactive.
`CCCCCCCCCCCCSC`: the Potency entry in test [1], in test [2], in test [3], in [6], in test [7] and in [8] was “inactive” throughout. Moreover, the Potency entry in test [9], in test [10], in test [11], in test [12], in test [13] and in test [14] was “inactive” throughout. In addition, the Potency result in test [15], in test [18], in test [16], in test [17] and in test [19] was “inactive” throughout. Further, the result in test [4] and in test [5] was inactive.
Turning to `CCOC(=O)C(C)O` (stereo unspecified), the Potency result in [1], in test [2], in [3], in test [6], in test [7] and in [8] was “inactive” each time. The Potency entry in test [9], in [10], in [11], in test [12], in test [13] and in [14] was “inactive” each time. Further, the Potency result in test [15], in test [18], in test [16] and in test [17] was “inactive” each time. Moreover, the result in test [4] and in test [5] was inactive.
